Measurements as given in PubChem BioAssay AID2289 (National Center for Advancing Translational Sciences (NCATS), 2010).
The whole screen tested about 340,000 compounds, of which about 3,300 (0.97%) were called active. Another 9% or so got no clear call; they are omitted. Calls come from the whole dose curve; as a rule, active = well fitted inhibition curve with a large enough effect; inconclusive = small, poorly fitted or top-dose-only effect, or effect the other way; inactive = flat fitted curve, though single readings scatter. The list shows a part of the results.

assay: qHTS Assay for Modulators of miRNAs and/or Inhibitors of miR-21; settings: HeLa miR-21-FLuc reporter, luciferase luminescence, 48 h; actives lower the signal; note: nearly all actives have a fitted effect of over 55% in size
In short: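 Luminescence from a firefly luciferase reporter carrying a miR-21 binding site downstream, stably expressed under a CMV promoter in HeLa cells that make miR-21 endogenously, reports miRNA modulation after 48 h compound exposure up to approximately 40uM final.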
Potency is the fitted concentration of half-maximal effect.

Potency, active:
CCCc1cc(C(=O)Nc2cc(C)ccc2O)no1 3.69 µM
N/C(=N\OC(=O)Cc1ccccc1)c1ccccc1Cl 5.85 µM
COc1cc(Cl)c(C)cc1NC(=O)c1cccc(OC)c1OC 5.21 µM
CCC(C)(C)c1ccc2c(c1)C(=O)c1ccccc1C2=O 1.65 µM
C=CCN1C(=O)C(=O)N(Cc2nc3ccccc3s2)C1=O 11.7 µM
CCCCCCSc1nc(N)c2c3c(sc2n1)CCCC3C (centres undefined) 14.7 µM
Cc1ccc(Oc2ncnc3sccc23)cc1 14.7 µM
CN1CCSc2ccc(C(=O)Nc3ccc(Cl)cc3)cc21 1.04 µM
O=C(CCCn1c(=O)c2cccn2c2ccccc21)Nc1cccc(Cl)c1 2.93 µM
Cc1ccc(NC(=O)Nc2ccc3c(c2)OCO3)cc1F 0.736 µM
Fc1ccc(-c2cc(-c3nc(-c4ccccc4)no3)[nH]n2)cc1 5.85 µM
CS(=O)c1ccccc1-c1nc(-c2ccc(Cl)cc2)no1 (centres undefined) 6.56 µM
c1ccc(-c2cc(-c3ccccc3)[nH]n2)cc1 1.65 µM
COc1cccc(-c2ccc3c(N)c(C(=O)Nc4cc(F)ccc4F)sc3n2)c1 11.7 µM
CCN=C1S/C(=C\c2sccc2C)C(=O)N1CC 16.5 µM
COc1ccccc1-c1nn2c(-c3ccco3)nnc2s1 4.65 µM
COc1n[nH]c(C(=O)Nc2nc3ccccc3s2)c1[N+](=O)[O-] 6.56 µM
Cc1ccsc1C(=O)NCCc1c[nH]c2ccccc12 14.7 µM
COc1ccc(-c2nc3c4ccccc4[nH]c(=O)n3n2)cc1 3.69 µM
Cn1c(C(=O)N2CCc3ccccc3C2)cc2oc3ccccc3c21 10.4 µM
Clc1c(-c2ccccc2)nc2ccccn12 5.21 µM
O=S(=O)(Nc1cccc(-c2ccc(N3CCCCCC3)nn2)c1)c1ccc(F)cc1 13.1 µM
Cc1c(/C=C/C(=O)c2cccs2)cnn1C 14.7 µM
COc1ccccc1C(=O)Nc1ccc2c(c1)OCO2 9.27 µM
COc1ccc(C2=NN(C(=O)c3ccccc3C(=O)O)C(c3ccccc3O)C2)cc1 (centres undefined) 5.85 µM
c1ccc(NCC2OCc3ccccc3CO2)cc1 4.65 µM
Cc1cc(=O)oc2cc(NC(=O)c3ccccc3OC(F)F)ccc12 8.26 µM
O=C(NNc1nc2cc3c(cc2s1)OCO3)c1ccccc1 13.1 µM
COc1ccc(C(=O)NCCOc2ccccc2Cl)c(OC)c1OC 5.85 µM
Cc1ccc(-c2noc(-c3ccccc3F)n2)cc1 1.47 µM
CC(OC(=O)CNC(=O)c1ccccc1F)C(=O)Nc1nc(-c2ccccc2)cs1 (centres undefined) 4.65 µM
COCC(=O)n1nc(-c2ccco2)nc1NCc1ccccc1Cl 16.5 µM
Cc1nc2ccc(NC(=O)COc3ccccc3F)cc2s1 7.36 µM
Cc1ccccc1CNC(=O)Cc1ccccc1[N+](=O)[O-] 5.21 µM
CN(C)c1ncnc2sc(-c3ccccc3)cc12 14.7 µM
CC1CCN(C(=S)NCCc2ccccc2)CC1 2.93 µM
O=C(c1ccc(COCC(F)(F)F)cc1)N1CCN(c2ccccn2)CC1 14.7 µM
O=C(O)c1cccc(N/N=C/c2ccc(OC(F)(F)F)cc2)c1 0.0521 µM
Cc1cc(C)n2nc(-c3ccc(Cl)cc3)cc2n1 1.17 µM
CCOC(=O)CSc1nc(N)c(C#N)cc1C#N 8.26 µM
COc1ccccc1N=c1oc2cc(O)ccc2cc1C(=O)NCC1CCCO1 (centres undefined) 9.27 µM
O=C(CSc1nccn1-c1ccccc1)Nc1nc2ccccc2s1 6.56 µM
CC(NC(=O)c1sc2ccccc2c1Cl)C1CCCO1 (centres undefined) 5.21 µM
C/C(=N\N=c1/sc2ccccc2n1C)c1ccccn1 11.7 µM
Cc1nc2ccccc2c(=O)n1/N=C/c1ccccc1Cl 6.56 µM
Cc1[nH]n(C(N)=S)c(=O)c1N=Nc1ccc2ccccc2c1 1.47 µM
Cc1ccc(N/C=C/C(=O)c2ccccc2)cc1Br 0.369 µM
Cc1cc(C)cc(N(CC(=O)Nc2ccc(-c3nc4ccc(C)cc4s3)cc2)S(C)(=O)=O)c1 3.29 µM
Cc1ccccc1OCc1nc2ccccc2n1C 1.04 µM
CCn1cnc2cc(NCc3ccc(Br)cc3)ccc21 3.29 µM
COc1ccc(NC(=O)C2C3CC/C=C\CCC32)cc1 (centres undefined) 6.56 µM
Cc1ccsc1C(=O)OCC(=O)NCCC1=CCCCC1 18.5 µM
NC(=O)Nc1ccccc1C(=O)NCCc1ccccc1 5.85 µM
Cc1ccsc1C(=O)NNC(=O)C1C2C=CC(C2)C1C(=O)O (centres undefined) 0.826 µM
COCCCNC(=O)COc1ccc(Br)cc1Cl 10.4 µM
CC(C)(C)c1nnc(NC(=O)c2ccc3c(c2)OCO3)s1 1.47 µM
C/C(=N\Nc1ccc(Cl)c(C(=O)O)c1)c1ccc[nH]1 14.7 µM
C/C(=N/NC(=O)c1ccc(C)s1)c1ccncc1 16.5 µM
Cc1ccc2nc(CNC(=O)c3ccccc3)[nH]c2c1 6.56 µM
Cc1ccc(-c2nc(-c3ccncc3)no2)cc1 1.47 µM
Cc1ccc2c(c1)sc1nc(=O)n(-c3ccccc3)c(=O)n12 0.131 µM
FC(F)(F)c1cc(Cl)c2nc(-c3ccccc3)cn2c1 0.369 µM
Nc1c(C(=O)c2cccs2)sc2nsc(SCCN3CCCCC3)c12 4.14 µM
Clc1ccccc1OCCn1nnc2ccccc21 13.1 µM
O=C(Nc1nnc(SCc2c(Cl)cccc2Cl)s1)C1CCCO1 (centres undefined) 18.5 µM
CN1CCN(C(=O)c2cccc(COc3cc(Cl)ccc3Cl)c2)CC1 16.5 µM
Cc1cc(C)cc(NC(=O)c2oc3ccc4c(c3c2C)C(=O)CC(C)(C)O4)c1 0.826 µM
Nc1ccc2oc(-c3ccccc3Cl)cc(=O)c2c1O 6.56 µM
CC1(C(=O)Nc2nc3ccccc3s2)CC1(Br)Br (centres undefined) 8.26 µM
Cc1[nH]c2ccc(C(=O)N3CCCCC3)cc2c1C 2.07 µM
Cc1ccc(-n2c(C)c(C)c3c(NCCO)ncnc32)cc1 13.1 µM
O=C(Nc1ccc(NC(=O)c2cccs2)cc1)c1cccs1 5.21 µM
COc1cc2c(cc1NC(=O)c1ccc3c(c1)OCO3)oc1ccccc12 7.36 µM
O=C(COc1ccc(F)cc1)N1CCC(c2ccccc2)C1 (centres undefined) 13.1 µM
C=CCn1c(SCC(=O)Nc2ccc(-c3nc4ccc(C)cc4s3)cc2)nnc1-c1ccccc1 1.17 µM
O=C(CSc1ccccc1)NC1CCCCCC1 14.7 µM
O=C(NNc1ncnc2ccccc12)c1cccc(Cl)c1 0.927 µM
Cc1nc(COC(=O)c2c(C)nn(-c3ccccc3)c2C)cs1 16.5 µM
COc1ccc2nc(NC(=O)c3cccnc3SC)sc2c1 2.93 µM
Cc1cccc2cc(/C=N/Nc3ccc(C(=O)O)cc3)c(Cl)nc12 0.521 µM
Cc1ccc2c(C)c(C(=O)N(C)C(C)c3ccon3)oc2c1C (centres undefined) 16.5 µM
CCOc1ccc(-c2cc(NC(=O)Nc3ccccc3Cl)c(C(=O)OC)s2)cc1 5.85 µM
COc1ccc2ccccc2c1/C=N/Nc1cccc(C(=O)O)c1 6.56 µM
O=C(O)CCc1ccc(S(=O)(=O)Nc2ccccc2C(=O)NCCc2ccccc2)cc1 6.56 µM
CSc1ccccc1OCc1cc(C(=O)NCc2cccc(C)n2)no1 7.36 µM
O=C(Cc1ccccc1[N+](=O)[O-])NCc1ccc(Cl)cc1 14.7 µM
CCCn1cnc2cc(NCc3ccc(Br)cc3)ccc21 7.36 µM
COc1ccc2nc(SCC(C)=O)c(C#N)cc2c1 0.165 µM
COc1ccc2oc(C(=O)NC3CCCCC3)c(C)c2c1 2.93 µM
COc1ccc2oc(-c3ccc(C)c(NC(=O)c4ccc5c(c4)OCCO5)c3)nc2c1 8.26 µM
Cc1ccc2oc(C(=O)N(C)Cc3ccon3)c(C)c2c1 4.14 µM
Cc1ccc(/C=N/Nc2ccc(Cl)c(C(=O)O)c2)s1 0.165 µM
O=C(Nc1ccccc1F)c1ccc2ncsc2c1 9.27 µM
O=C(c1ccc2c3n(nc2c1)-c1ccc(Cl)cc1CO3)N1CCOCC1 5.21 µM
Cc1ccc2c(c1)COc1c3ccc(C(=O)N4CCOCC4)cc3nn1-2 5.21 µM
COc1ccc(/C(C)=N/Nc2cccc(C(=O)O)c2)cc1OC 10.4 µM
CCC(C)C(=O)N1CCc2cc(-c3csc(N)n3)ccc21 (centres undefined) 1.65 µM
O=C(NNC(=S)Nc1ccccc1)c1ccc2ncccc2c1 8.26 µM
CC(C)n1cc(/C=N/Nc2ccc(Cl)c(C(=O)O)c2)c2ccccc21 3.29 µM
Cc1cc(C)n(-c2cc(C(C)(C)C)nc3c(-c4ccccc4)cnn23)n1 2.61 µM
COc1ccc(C(=O)N=c2sc3c(C)ccc(OC)c3n2C)cc1 0.185 µM
COc1ccc(C(=O)Nc2ccc(Cl)c(Cl)c2)c(OC)n1 0.355 µM
O=C(Nc1nc2ccccc2s1)Nc1ccc(F)cc1F 0.736 µM
CSc1ccccc1C(=O)Nc1ccc2c(c1)CCC2 7.36 µM
